Measurements as given in the supplement of paper PMC11732987, “Enantioselective OTUD7B fragment discovery through chemoproteomics screening and high-throughput optimisation” (Communications Chemistry, 2025).

How the values were obtained:
Assay in all cases: log2 ratio of Biotin-Ahx-Ub-VS probe labelling (compound/DMSO); higher = less target engagement, active = hit call of the paper (q ≤ 0.05, log2 ratio ≤ -1)
Settings in all cases: treatment time: 3 h
[1] = compound: ClCC(=O)NC(C1CCCC1)c1cccs1
How it was run: (§1)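 Compound at 50 or 200 µM, or DMSO, was applied for 3 h in triplicate to HEK293T lysate (495 µg per sample, Tris/CHAPS/IGEPAL buffer with protease inhibitors), after which Biotin-Ahx-Ub-VS was added at 0.5 µM final for 1 h. The labelled DUBs were pulled down with NeutrAvidin, digested with LysC and trypsin, and run by diaPASEF LC-MS/MS. Ratios are averaged base-two logs of compound over DMSO from median-normalised label-free quantities by unpaired t-test, counting only proteins with at least 2 unique peptides.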

[2] = compound: CCC1N(CCc2sccc12)C(=O)CCl
How it was run: as §1

[3] = compound: CN1c2ccccc2C(CS1(=O)=O)NC(=O)CCl
How it was run: as §1

[4] = compound: Cl.ClCC(=O)N1CCc2ncncc2C1
How it was run: as §1

[5] = compound: Cl.Cn1ncc2C(CCCc12)NC(=O)CCl
How it was run: as §1

[6] = compound: ClCC(=O)NC1CCOc2ccccc12
How it was run: as §1

[7] = compound: ClCC(=O)NC1CCCc2ccccc12
How it was run: (§2)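 Spectronaut label-free, global-median-normalised protein quantities underlie these values, which are average ratios of compound to vehicle from an unpaired t-test. They are reported as log2 and include only proteins identified by two or more unique peptides. Samples of HEK293T lysate (495 µg) were treated in triplicate with a compound concentration series or vehicle for 3 h, then labelled with Biotin-Ahx-Ub-VS at 0.5 µM final for 1 h before NeutrAvidin enrichment, LysC and trypsin digestion, and diaPASEF LC-MS/MS.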

[8] = compound: ClCC(=O)N[C@@H]1CCCc2ccccc12
How it was run: as §2

[9] = compound: ClCC(=O)N[C@H]1CCCc2ccccc12
How it was run: as §2

[10] = compound: CCC1N(CCc2cc(OC)c(Cl)cc12)C(=O)CCl
How it was run: as §1

[11] = compound: CCCC1N(CCc2cc(OC)c(OC)cc12)C(=O)CCl
How it was run: as §1

[12] = compound: CN(Cc1cccc(Br)c1)C(=O)CCl
How it was run: as §1

[13] = compound: CN(Cc1cccc(OCc2ccccc2C)c1)C(=O)CCl
How it was run: as §1

[14] = compound: CN(Cc1ccccc1)C(=O)CCl
How it was run: as §1

[15] = compound: COc1ccc(CN(C)C(=O)CCl)cc1
How it was run: as §1

[16] = compound: COc1cccc(CN(CCCc2ccccc2)C(=O)CCl)c1
How it was run: as §1

[17] = compound: ClCC(=O)N1CCc2cc(Cl)c(Cl)cc2C1
How it was run: as §1

[18] = compound: ClCC(=O)N1CCc2nc(ncc2C1)-c1ccccc1
How it was run: as §1

[19] = compound: ClCC(=O)N1CCc2nocc2C1
How it was run: as §1

[20] = compound: ClCC(=O)N1CCc2scc(Br)c2C1
How it was run: as §1

Measured: log2 ratio of Biotin-Ahx-Ub-VS probe labelling

OTUB1 (UniProt Q96FW1)
UniProt Q96FW1, sequence (Q96FW1 whole entry): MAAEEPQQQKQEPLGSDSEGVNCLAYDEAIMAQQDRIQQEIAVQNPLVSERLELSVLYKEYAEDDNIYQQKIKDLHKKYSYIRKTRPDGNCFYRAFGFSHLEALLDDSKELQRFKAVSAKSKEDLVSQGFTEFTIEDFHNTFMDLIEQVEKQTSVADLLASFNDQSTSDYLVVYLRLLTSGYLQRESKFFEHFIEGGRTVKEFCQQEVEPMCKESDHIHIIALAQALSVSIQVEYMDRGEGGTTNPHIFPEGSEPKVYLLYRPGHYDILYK
inactive: [1]; compound concentration: 200uM -0.00015

USP24 (UniProt Q9UPU5)
UniProt Q9UPU5, sequence (Q9UPU5 whole entry): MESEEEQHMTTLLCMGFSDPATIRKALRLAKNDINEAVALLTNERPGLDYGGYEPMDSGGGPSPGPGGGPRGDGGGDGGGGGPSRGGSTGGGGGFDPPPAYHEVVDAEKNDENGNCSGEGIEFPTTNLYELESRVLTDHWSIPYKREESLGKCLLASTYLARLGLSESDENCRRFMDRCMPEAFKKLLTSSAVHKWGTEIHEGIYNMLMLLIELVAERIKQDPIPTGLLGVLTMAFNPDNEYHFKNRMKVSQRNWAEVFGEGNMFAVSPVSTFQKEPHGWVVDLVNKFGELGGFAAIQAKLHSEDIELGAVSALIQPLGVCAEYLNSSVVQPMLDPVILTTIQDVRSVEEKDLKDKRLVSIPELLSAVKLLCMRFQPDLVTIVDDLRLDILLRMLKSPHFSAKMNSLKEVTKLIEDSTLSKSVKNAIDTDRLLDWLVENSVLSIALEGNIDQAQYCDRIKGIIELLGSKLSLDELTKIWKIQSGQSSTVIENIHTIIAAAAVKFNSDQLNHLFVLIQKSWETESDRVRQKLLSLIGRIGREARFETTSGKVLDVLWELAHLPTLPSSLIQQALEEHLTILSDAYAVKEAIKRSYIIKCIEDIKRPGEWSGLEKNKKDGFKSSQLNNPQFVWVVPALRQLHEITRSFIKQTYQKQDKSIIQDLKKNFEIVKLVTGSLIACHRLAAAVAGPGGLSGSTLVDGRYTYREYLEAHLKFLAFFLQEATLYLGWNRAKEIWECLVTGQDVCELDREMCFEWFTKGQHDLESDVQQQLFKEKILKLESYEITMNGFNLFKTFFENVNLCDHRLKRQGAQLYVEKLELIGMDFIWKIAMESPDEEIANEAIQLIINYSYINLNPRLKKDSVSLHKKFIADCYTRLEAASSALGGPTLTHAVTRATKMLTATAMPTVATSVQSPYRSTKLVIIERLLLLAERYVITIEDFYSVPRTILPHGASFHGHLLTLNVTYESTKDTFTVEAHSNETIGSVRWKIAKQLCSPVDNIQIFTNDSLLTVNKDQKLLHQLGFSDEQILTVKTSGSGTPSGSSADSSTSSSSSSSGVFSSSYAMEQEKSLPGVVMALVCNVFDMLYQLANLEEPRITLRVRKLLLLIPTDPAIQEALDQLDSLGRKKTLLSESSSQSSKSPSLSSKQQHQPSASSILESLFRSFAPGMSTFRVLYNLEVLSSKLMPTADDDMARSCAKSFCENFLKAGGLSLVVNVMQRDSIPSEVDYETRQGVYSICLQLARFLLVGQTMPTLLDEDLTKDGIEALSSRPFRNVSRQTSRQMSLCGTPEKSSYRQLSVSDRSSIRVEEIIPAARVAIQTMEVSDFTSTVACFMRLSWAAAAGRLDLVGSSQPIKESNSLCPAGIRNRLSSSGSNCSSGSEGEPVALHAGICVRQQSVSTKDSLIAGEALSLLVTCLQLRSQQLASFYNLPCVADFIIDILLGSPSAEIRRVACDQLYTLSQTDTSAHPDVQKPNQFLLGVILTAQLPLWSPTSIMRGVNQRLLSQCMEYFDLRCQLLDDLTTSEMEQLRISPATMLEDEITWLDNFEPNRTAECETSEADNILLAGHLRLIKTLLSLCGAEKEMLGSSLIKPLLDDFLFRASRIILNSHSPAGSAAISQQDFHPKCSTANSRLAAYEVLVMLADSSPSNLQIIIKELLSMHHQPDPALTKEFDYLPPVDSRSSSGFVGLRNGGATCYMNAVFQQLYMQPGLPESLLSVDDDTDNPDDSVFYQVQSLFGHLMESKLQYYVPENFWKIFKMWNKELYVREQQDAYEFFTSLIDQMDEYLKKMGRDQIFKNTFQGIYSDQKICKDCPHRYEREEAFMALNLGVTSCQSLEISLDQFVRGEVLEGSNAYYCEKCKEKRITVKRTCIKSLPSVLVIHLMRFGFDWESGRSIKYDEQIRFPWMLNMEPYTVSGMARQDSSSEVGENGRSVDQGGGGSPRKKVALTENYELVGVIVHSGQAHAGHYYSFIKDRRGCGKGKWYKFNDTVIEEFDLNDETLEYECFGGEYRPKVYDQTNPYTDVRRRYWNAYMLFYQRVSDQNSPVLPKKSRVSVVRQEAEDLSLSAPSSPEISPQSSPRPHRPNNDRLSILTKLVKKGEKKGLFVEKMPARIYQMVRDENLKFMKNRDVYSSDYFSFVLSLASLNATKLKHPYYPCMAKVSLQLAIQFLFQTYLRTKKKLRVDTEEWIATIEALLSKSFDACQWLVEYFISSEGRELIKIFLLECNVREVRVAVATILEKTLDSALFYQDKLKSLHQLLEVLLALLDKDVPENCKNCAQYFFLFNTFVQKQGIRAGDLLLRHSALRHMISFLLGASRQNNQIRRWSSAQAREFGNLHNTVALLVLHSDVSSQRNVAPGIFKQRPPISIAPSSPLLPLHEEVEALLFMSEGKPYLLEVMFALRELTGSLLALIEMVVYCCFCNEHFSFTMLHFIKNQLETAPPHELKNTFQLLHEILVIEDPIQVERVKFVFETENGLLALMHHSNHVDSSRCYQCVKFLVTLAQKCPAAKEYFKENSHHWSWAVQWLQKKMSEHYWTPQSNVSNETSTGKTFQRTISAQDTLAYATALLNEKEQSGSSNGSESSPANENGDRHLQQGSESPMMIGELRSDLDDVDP
active: [2]; compound concentration: 200uM -1.29 | [10]; compound concentration: 200uM -1.37 | [11]; compound concentration: 200uM -1.41 | [12]; compound concentration: 200uM -1.48 | [13]; compound concentration: 200uM -2.02 | [16]; compound concentration: 200uM -1.68 | [17]; compound concentration: 200uM -2.35 | [18]; compound concentration: 200uM -1.41 | [20]; compound concentration: 50uM -1.1 | [20]; compound concentration: 200uM -2.46
inactive: [2]; compound concentration: 50uM -0.392 | [3]; compound concentration: 50uM -0.121 | [3]; compound concentration: 200uM -0.347 | [4]; compound concentration: 50uM 0.151 | [4]; compound concentration: 200uM -0.708 | [5]; compound concentration: 50uM 0.209 | [5]; compound concentration: 200uM -0.13 | [6]; compound concentration: 50uM 0.141 | [6]; compound concentration: 200uM -0.46 | [7]; compound concentration: 0.78uM -0.028 | [7]; compound concentration: 1.56uM 0.0284 | [7]; compound concentration: 3.13uM -0.0886 | [7]; compound concentration: 6.25uM -0.0483 | [7]; compound concentration: 12.5uM -0.117 | [7]; compound concentration: 25uM -0.177 | [7]; compound concentration: 50uM -0.175 | [7]; compound concentration: 100uM -0.0863 | [7]; compound concentration: 200uM -0.2 | [8]; compound concentration: 0.78uM -0.148 | [8]; compound concentration: 1.56uM -0.0805 | [8]; compound concentration: 3.13uM -0.0521 | [8]; compound concentration: 6.25uM -0.105 | [8]; compound concentration: 12.5uM -0.0644 | [8]; compound concentration: 25uM -0.126 | [8]; compound concentration: 50uM -0.193 | [8]; compound concentration: 100uM -0.134 | [8]; compound concentration: 200uM -0.343 | [9]; compound concentration: 0.78uM -0.009 | [9]; compound concentration: 1.56uM -0.013 | [9]; compound concentration: 3.13uM -0.0452 | [9]; compound concentration: 6.25uM -0.0162 | [9]; compound concentration: 12.5uM -0.088 | [9]; compound concentration: 25uM -0.093 | [9]; compound concentration: 50uM -0.0741 | [9]; compound concentration: 100uM -0.151 | [9]; compound concentration: 200uM -0.346 | [10]; compound concentration: 50uM -0.366 | [11]; compound concentration: 50uM -0.409 | [12]; compound concentration: 50uM -0.487 | [13]; compound concentration: 50uM -0.993 | [14]; compound concentration: 50uM -0.374 | [14]; compound concentration: 200uM -0.994 | [15]; compound concentration: 50uM -0.209 | [15]; compound concentration: 200uM -0.569 | [16]; compound concentration: 50uM -0.878 | [17]; compound concentration: 50uM -0.754 | [18]; compound concentration: 50uM -0.355 | [19]; compound concentration: 50uM -0.201 | [19]; compound concentration: 200uM -0.568 | [1]; compound concentration: 50uM -0.0604 | [1]; compound concentration: 200uM -0.635

USP25 (UniProt Q9UHP3)
UniProt Q9UHP3, sequence (Q9UHP3 whole entry): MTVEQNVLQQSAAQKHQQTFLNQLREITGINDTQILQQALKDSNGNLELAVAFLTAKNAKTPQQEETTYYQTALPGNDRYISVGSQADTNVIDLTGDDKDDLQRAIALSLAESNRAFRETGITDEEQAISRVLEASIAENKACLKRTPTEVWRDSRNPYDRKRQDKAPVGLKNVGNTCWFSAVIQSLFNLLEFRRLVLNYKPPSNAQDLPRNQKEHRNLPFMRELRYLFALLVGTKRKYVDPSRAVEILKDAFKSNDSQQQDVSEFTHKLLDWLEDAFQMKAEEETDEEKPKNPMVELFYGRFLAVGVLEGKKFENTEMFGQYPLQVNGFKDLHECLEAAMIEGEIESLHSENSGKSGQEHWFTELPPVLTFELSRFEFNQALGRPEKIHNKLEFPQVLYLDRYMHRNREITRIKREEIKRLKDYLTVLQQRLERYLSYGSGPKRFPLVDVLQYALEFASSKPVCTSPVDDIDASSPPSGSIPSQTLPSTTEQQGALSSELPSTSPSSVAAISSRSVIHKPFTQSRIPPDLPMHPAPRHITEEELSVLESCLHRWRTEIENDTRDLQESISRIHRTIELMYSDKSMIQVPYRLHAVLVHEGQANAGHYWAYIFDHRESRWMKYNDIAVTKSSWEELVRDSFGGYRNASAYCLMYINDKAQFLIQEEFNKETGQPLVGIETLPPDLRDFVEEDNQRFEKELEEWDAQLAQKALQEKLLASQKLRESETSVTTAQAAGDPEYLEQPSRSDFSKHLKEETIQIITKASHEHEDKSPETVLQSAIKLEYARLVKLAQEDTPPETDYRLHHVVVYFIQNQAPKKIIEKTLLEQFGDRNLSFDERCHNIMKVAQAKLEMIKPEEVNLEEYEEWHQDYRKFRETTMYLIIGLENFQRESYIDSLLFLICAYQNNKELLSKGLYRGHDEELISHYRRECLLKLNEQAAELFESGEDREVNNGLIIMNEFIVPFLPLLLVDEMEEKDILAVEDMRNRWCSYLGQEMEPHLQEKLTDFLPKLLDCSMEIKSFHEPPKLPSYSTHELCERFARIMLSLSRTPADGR
inactive: [2]; compound concentration: 50uM 0.366 | [3]; compound concentration: 50uM -0.365 | [3]; compound concentration: 200uM -0.0888 | [4]; compound concentration: 50uM -0.861 | [5]; compound concentration: 50uM 0.177 | [5]; compound concentration: 200uM -0.552 | [6]; compound concentration: 50uM 0.145 | [6]; compound concentration: 200uM -0.0181 | [7]; compound concentration: 0.78uM -0.139 | [7]; compound concentration: 1.56uM -0.159 | [7]; compound concentration: 3.13uM -0.428 | [7]; compound concentration: 6.25uM -0.379 | [7]; compound concentration: 12.5uM -0.358 | [7]; compound concentration: 25uM -0.339 | [7]; compound concentration: 50uM -0.0397 | [7]; compound concentration: 100uM -0.3 | [7]; compound concentration: 200uM -0.848 | [8]; compound concentration: 0.78uM -0.531 | [8]; compound concentration: 1.56uM -0.227 | [8]; compound concentration: 3.13uM -0.277 | [8]; compound concentration: 6.25uM -0.312 | [8]; compound concentration: 12.5uM -0.223 | [8]; compound concentration: 25uM -0.606 | [8]; compound concentration: 50uM -0.594 | [8]; compound concentration: 100uM -0.346 | [8]; compound concentration: 200uM -0.308 | [9]; compound concentration: 0.78uM -0.226 | [9]; compound concentration: 1.56uM -0.458 | [9]; compound concentration: 3.13uM -0.0391 | [9]; compound concentration: 6.25uM -0.447 | [9]; compound concentration: 12.5uM -0.421 | [9]; compound concentration: 25uM -0.293 | [9]; compound concentration: 50uM -0.255 | [9]; compound concentration: 100uM -0.504 | [9]; compound concentration: 200uM -0.644 | [10]; compound concentration: 50uM -0.56 | [11]; compound concentration: 50uM -0.02 | [11]; compound concentration: 200uM 0.295 | [12]; compound concentration: 50uM 0.514 | [13]; compound concentration: 200uM -0.67 | [14]; compound concentration: 50uM -0.138 | [14]; compound concentration: 200uM -0.338 | [15]; compound concentration: 50uM -0.545 | [15]; compound concentration: 200uM -0.345 | [16]; compound concentration: 50uM 0.265 | [16]; compound concentration: 200uM -0.358 | [17]; compound concentration: 50uM 0.409 | [17]; compound concentration: 200uM -0.517 | [18]; compound concentration: 50uM -0.562 | [18]; compound concentration: 200uM 0.332 | [19]; compound concentration: 50uM -0.946 | [19]; compound concentration: 200uM -0.711 | [20]; compound concentration: 50uM 0.621 | [20]; compound concentration: 200uM -0.242 | [1]; compound concentration: 50uM -0.129 | [1]; compound concentration: 200uM -0.557
active: [2]; compound concentration: 200uM -1.92 | [4]; compound concentration: 200uM -2.93 | [10]; compound concentration: 200uM -1.2 | [12]; compound concentration: 200uM -1.46 | [13]; compound concentration: 50uM -1.05
